The whole screen tested about 360,000 compounds, of which about 2,600 (0.72%) were called active. Where a call stands in place of a potency, no number is given. Not shown: some 5% with an inconclusive outcome. Calls follow the shape of the dose curve; as a rule, active = well fitted inhibition curve with a large enough effect; inconclusive = small, poorly fitted or top-dose-only effect; inactive = no such curve, though single readings can be large or run the other way. The full list was thinned out, with actives kept by preference.
Potency is read from the fitted curve at half-maximal effect.

This experiment can be described thus: Primary qHTS for Inhibitors of ATXN expression. Also: nearly all actives have a fitted effect of over 55% in size. Particulars: HEK-293 ATXN2-luciferase reporter, luminescence, 24 h; series mostly up to 57 µM. The source says:
University of Utah School of Medicine, Salt Lake City, Utah
Spinocerebellar ataxia type 2 (SCA2) is a multisystem neurodegenerative disease caused by a dominantly acting mutation leading to expansion of a polyQ domain in the ataxin-2 protein (ATXN2). SCA2 patients develop progressive ataxia and later lose function in other neuronal systems. Prominent parkinsonian signs develop in some patients. Like many neurodegenerative disorders, no symptomatic or disease-modifying treatments are known.
The primary objective of the proposed research is to identify compounds inhibiting ATXN2 expression and to test them for efficacy in SCA2 mouse models. We have developed a cell-based assay paired with an in vivo mouse model using identical luciferase expression constructs. This approach takes advantage of an ATXN2-luciferase transgene, with the luciferase gene flanked by the upstream and downstream portions of the ATXN2 gene. Here we describe a 5-7 dose quantitative high thoroughput screen (qHTS) for compounds lowering ATXN2 expression. We screened the NIH Molecular Libraries Small Molecule Repository (MLSMR) and NCGC's mechanistically annotated (MIPE) and drug repurposing (NPC) collections of compounds for lowering expression of an ATXN2-luciferase reporter in HEK-293 cells. The assay is a multiplexed cell viability assay to ensure target reduction in the absence of cytotoxicity. Secondary qHTS assays included a CMV-luciferase reporter expressed in HEK-293 cells as well as a biochemical assay using recombinant luciferase to detect inhibitors of the reporter enzyme. Compounds that inhibit ATXN2 expression but is not cytotoxic were selected for confirmatory and secondary screens.
PROTOCOL TABLE (as described by Inglese J, Shamu CE and Guy RK. 2007)
SEQUENCE No. (e.g., 1, 2, 3, etc.); […] (e.g., Cells, Incubation, Reagent, etc.); VALUE; DESCRIPTION.
1; Cells; 4 uL; white, solid bottom, 1536-well Greiner assay plate.
2; Incubation; 2 hr; 37 degree C in 5% humidified CO2.
3; Compounds; 23 nL; Kalypsis pintool (Wako USA) equipped with a 1536-well pin head.
4; Incubation; 24 hr; 37 degree C in 5% humidified CO2.
5; Reagent; 1 uL; Gly-Phe-7-Amino-4-trifluoromethylcoumarin.
6; Incubation; 30 min; 37 degree C in 5% humidified CO2.
7; Detection; Fluorescence; ViewLux plate reader (PerkinElmer).
8; Reagent; 3 uL; SteadyGlo luciferase solution (Promega).
9; Incubation; 5 min; room temperature.
10; Detection; Luminescence; ViewLux plate reader (PerkinElmer).
NOTES (numbers refer to Sequence numbers above)
1. S2 cells expressing ATXN2-luciferase reporter were suspended in phenol-red free DMEM and dispensed in assay plates using a Multidrop Combi dispenser (Thermo Fisher Scientific).
2. Assay plates were incubated. Evaporation was prevented by covering assay plates with metal lids containing holes to allow gas diffusion.
3. Compounds were added in a dose response manner with the final concentrations of 57, 11.4, 2.28, 0.46, 0.091, 0.018, 0.0037 uM. Vehicle-only plates, with DMSO being pin-transferred to columns 5-48, were inserted uniformly at the beginning and the end of each library to monitor and record any shifts in assay performance.
5. 125 uM Gly-Phe-7-Amino-4-trifluoromethylcoumarin (MP Biomedicals) working concentration was used at a final concentration of 25 uM.
7. To assess cell viability; the assay plates were read using the ViewLux high-throughput CCD imager (PerkinElmer), wherein single end-point fluorescence measurement was acquired (excitation 405/10; emission 540/25 nm).
8. Detection reagent SteadyGlo Luciferase (Promega) was added to the assay plate.
10. Luminescence is then measured on the ViewLux imager equipped with a clear emission filter using a 2 sec exposure. All screening operations were performed on a fully integrated robotic system (Kalypsys) containing one RX-130 and two RX-90 anthropomorphic robotic arms (Staubli).
[…]
(In general: In qHTS, concentration-response curves come from the screen itself.)
In the case of `CCC(=O)Nc1nnc(S(=O)(=O)N2CCCc3ccccc32)s1`, the Potency result was “inactive”. Consider `CCCOc1ccc(/C=N/NC(=O)C2CC2)c(OCCC)c1`, for which the Potency entry was “inactive”.

Consider `CC(=O)N1CCCc2cc(S(=O)(=O)N3CCCC(C(=O)N4CCN(c5cccc(Cl)c5)CC4)C3)ccc21` (stereo not given), for which the Potency is 28.2 µM (active).

In the case of `CCN(CC)CCNC(=O)c1c(C)[nH]c(C=C2C(=O)Nc3ccc(F)cc32)c1C`, the Potency is 44.4 µM (active).

Take `O=C(c1cccc(Cl)c1)N1CCN(CCc2ccncc2)CC1`: the Potency entry is “inactive”. `COCC(C)NS(=O)(=O)c1ccc(N2CCCCS2(=O)=O)cc1` (stereo not given): the Potency entry was “inactive”. With `Cc1c(Cl)c([N+](=O)[O-])nn1Cc1ccc(C(=O)N/N=C\c2cc(Cl)ccc2O)o1`, the Potency is 2.82 µM (active). `CC(C)c1ccc(S(=O)(=O)Nc2ccc(O)c(Sc3nc4ccccc4s3)c2)cc1`: the Potency result is “inactive”. In the case of `COC(=O)c1ccc2c(c1)N(CC(=O)Nc1ccc(C)c(C)c1)C(=O)c1ccccc1S2`, the Potency entry was “inactive”.

`CN(Cc1ccccc1)c1ncnc2onc(-c3ccc(F)cc3)c12`: the Potency result was “inactive”. In the case of `O=C(/C=C/Sc1ncn[nH]1)c1ccc(Cl)cc1` it was 25.1 µM (active); in that of `CCn1c(-c2nonc2N)nc2c(C#CC(C)(C)O)ncc(OC[C@H]3CCCNC3)c21`, “inactive”. Under `CN(CC(=O)Nc1ccccc1F)S(=O)(=O)c1ccc2c(c1)c(=O)n(C)c(=O)n2C` stands “inactive”. Under `COc1ccccc1N1CCN(c2ncnc3onc(-c4ccc(F)cc4)c23)CC1` stands “inactive”. Take `COc1ccc(NC(=O)CSC2=Nc3ccccc3C3=NC(CC(=O)NCc4ccccc4OC)C(=O)N23)cc1Cl` (stereo not given): the Potency entry is “inactive”. For the compound `C=C1CCC2[C@](C)(CO)C(O)CC[C@]2(C)C1CC=C1C(=O)OCC1O` (stereo not given in full), the Potency entry is “inactive”. In the case of `CCCC(O)(CCC)C(=O)NN(C(=O)CCl)c1cccc(C)c1` it was 21.2 µM (active); in that of `CN(c1ccccc1)S(=O)(=O)c1ccc(Cl)c(C(=O)NCCc2c[nH]c3ccccc23)c1`, “inactive”. With `CCOc1ccc(CNCCSc2nnnn2C)cc1`, the Potency result was “inactive”.

With `Cc1c2cnn(-c3ccccc3)c(=O)c2c(C)n1C(C)C(=O)Nc1ccc(Br)cc1F` (stereo not given), the Potency result is “inactive”. Take `C=CCN(CC=C)C(=O)CN1C(=O)c2ccccc2C1=O`: the Potency result is “inactive”. With `COc1c(C)cc(C(O)c2ncc(-c3cccc(C(F)(F)F)c3)[nH]2)cc1C` (stereo not given), the Potency result was “inactive”. In the case of `CCCOc1cccc(C(=O)Nc2cccc(NC(=O)c3ccc(C(C)(C)C)cc3)c2)c1` it was “inactive”; in that of `CCCCCCCc1ccc(CCc2cccc(O)c2C(=O)O)cc1`, “inactive”; in that of `CCOCCCNC(=O)c1cn(CC)c2ccc(S(=O)(=O)N3CCc4ccccc4C3)cc2c1=O`, “inactive”. Take `CC(Nc1ccc(-c2nc(-c3ccco3)no2)cc1[N+](=O)[O-])c1ccccc1` (stereo not given): the Potency result is “inactive”.

For the compound `NN=C(NN=Cc1ccccc1)c1ccccc1`, the Potency result is “inactive”.

For `CO/N=C(/C(=O)N[C@@H]1C(=O)N2C(C(=O)O)=C(Cn3nnc(C)n3)CS[C@H]12)c1csc(N)n1`, the Potency entry was “inactive”.

Take `CCOc1ccc(NS(=O)(=O)c2ccc(N)cc2)nn1`: the Potency result was “inactive”. Under `CCOC(=O)c1cccc(NC(=O)c2cc(CN3CCCC3)on2)c1` stands “inactive”. For `COC(=O)c1c(NC(=O)C(C)Oc2ccc(Cl)c(C)c2)sc(C)c1C` (stereo not given), the Potency entry was “inactive”. As for `COc1ccc(NC(=O)Cn2c(=O)cc(C)c3c(C)nn(-c4cccc(Cl)c4C)c32)cc1OC`, the Potency result is “inactive”.

On to `CCc1nc2c(OCCC3CCCCC3)cccn2c1N(C)C(=O)c1ccco1`, for which the Potency entry is “inactive”. `O=C(O)CSc1c2c(nc3cc(C(=O)Nc4cccc(C(F)(F)F)c4)ccc13)CCCC2`: the Potency result is “inactive”. Turning to `Cn1c(=O)[nH]c(=O)c2c1nc(NCCc1ccccc1)n2Cc1ccc(F)cc1`, the Potency result is “inactive”. On to `CN(C)CCN(C(=O)C1CCCCC1)c1nc2cc3c(cc2s1)OCO3`, for which the Potency result is “inactive”. Take `COc1cccc(CNC(=O)C2CCC(CNS(=O)(=O)c3cccs3)CC2)c1` (stereo not given): the Potency result was “inactive”. On to `Cc1ccc(-c2nc(S(=O)(=O)c3ccc(C)cc3)c(N3CCCCCC3)o2)cc1`, for which the Potency entry was “inactive”. For the compound `COc1ccccc1-n1nnnc1S(=O)(=O)Cc1ccc(Cl)cc1`, the Potency is 14.1 µM (active). Regarding `O=C(CC(NCc1cccnc1)C(=O)O)Nc1ccc(O)cc1` (stereo not given), the Potency entry was “inactive”. Under `C=CCn1c(C)cc(C2=NNC(=NCC)SC2)c1C` stands 0.447 µM (active). For the compound `Fc1ccc(-n2ncc3c(Nc4ccc(Oc5ccccc5)cc4)ncnc32)cc1`, the Potency result is “inactive”.

For the compound `Fc1ccc2[nH]c3c(N4CCSCC4)ncnc3c2c1`, the Potency was 15.8 µM (active). Consider `O=C1c2c(O)cccc2[C@@H]([C@@H]2O[C@H](CO)[C@@H](O)[C@H](O)[C@H]2O)c2cc(CO)cc(O)c21`, for which the Potency result was “inactive”. `COc1ccc(CC(N)c2csc(NC(=O)Cc3ccccc3)n2)cc1` (stereo not given): the Potency result is “inactive”. Under `COC1C(CO)OC(n2cnc3c(=S)nc(N)[nH]c32)C1O` (stereo not given) stands “inactive”. Regarding `COCCCN1CCC(NC(=O)c2cc(Cl)c(N)c3c2OCC3)CC1`, the Potency result was “inactive”.

Consider `COc1ccc(/C=C2\SC(=O)N(CCC(=O)NCCCn3ccnc3)C2=O)cc1`, for which the Potency result is “inactive”.

Turning to `COc1cccc(CNCCc2c[nH]c3ccccc23)c1OCc1ccccc1F`, the Potency was 20 µM (active).

Consider `CC(C)OCCCn1c(SCC(=O)c2ccccc2)nc2c(sc3ccccc32)c1=O`, for which the Potency result was “inactive”.

For the origin of these results see PubChem BioAssay AID1745845 (National Center for Advancing Translational Sciences (NCATS), 2022).
